# Test results: PubChem BioAssay (Tox21)
# A number with no mark means an inactive call. Inconclusive results are not listed. Where a call stands in place of a potency, no number is given. The source made the active and inactive calls. Unless noted, calls come from the whole dose curve.
# Tests used:
# [1] = Nuclear factor erythroid 2-related factor 2/antioxidant responsive element (Nrf2/ARE) small molecule agonists: qHTS cell viability counter screen in human keratinocytes (AID 1919968; active = well fitted curve in the direction sought with a large enough effect in the repeat runs; an effect the other way counts as inactive or inconclusive; note: nearly all actives have a fitted effect of over 55% in size)
# Procedure, shortened: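 In human HaCaT keratinocytes stably expressing an ARE-driven luciferase, compound exposure lasted 23 h at 37 C under 5% CO2. Viable cells are quantified with a protease-based fluorogenic reagent (CellTiter-Fluor) read 1 h after addition.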
# [2] = Nuclear factor erythroid 2-related factor 2/antioxidant responsive element (Nrf2/ARE) small molecule agonists: luciferase reporter gene qHTS assay in human keratinocytes (AID 1919969); note: nearly all actives have a fitted effect of over 35% in size; note: potency is the fitted concentration of half-maximal effect
# [3] = molecular target: Gonadotropin-releasing hormone receptor (Homo sapiens) (UniProt P30968); experiment: Human gonadotropin-releasing hormone receptor (GnRHR) small molecule agonists, calcium flux assay in GnRHR-HEK293 cells (AID 1920063); note: nearly all actives have a fitted effect of over 35% in size
# Gonadotropin-releasing hormone receptor (Homo sapiens), sequence (P30968 whole entry, looked up): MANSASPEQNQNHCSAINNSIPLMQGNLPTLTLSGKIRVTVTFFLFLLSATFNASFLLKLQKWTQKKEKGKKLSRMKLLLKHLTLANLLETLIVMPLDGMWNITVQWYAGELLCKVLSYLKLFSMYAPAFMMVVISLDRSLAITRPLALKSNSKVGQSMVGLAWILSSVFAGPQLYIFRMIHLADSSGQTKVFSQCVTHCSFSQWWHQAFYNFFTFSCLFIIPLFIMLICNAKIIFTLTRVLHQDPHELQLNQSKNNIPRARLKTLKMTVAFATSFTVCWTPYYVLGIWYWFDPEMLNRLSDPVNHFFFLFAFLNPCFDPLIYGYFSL
# Procedure, shortened: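 Intracellular calcium rise is the read-out: engineered human GnRHR HEK293 cells, dye-loaded, are exposed to DMSO-dissolved compounds and fluorescence at Ex/Em 480/540 is tracked for 3 min.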
# [4] = molecular target: KiSS-1 receptor (Homo sapiens) (UniProt Q969F8); experiment: Human kisspeptin (KISS1R) small molecule agonists, calcium flux assay in KISS1R-HEK293 cells (AID 1920064; active = well fitted curve in the direction sought with a large enough effect in the repeat runs; an effect the other way counts as inactive or inconclusive)
# KiSS-1 receptor (Homo sapiens), sequence (Q969F8 whole entry, looked up): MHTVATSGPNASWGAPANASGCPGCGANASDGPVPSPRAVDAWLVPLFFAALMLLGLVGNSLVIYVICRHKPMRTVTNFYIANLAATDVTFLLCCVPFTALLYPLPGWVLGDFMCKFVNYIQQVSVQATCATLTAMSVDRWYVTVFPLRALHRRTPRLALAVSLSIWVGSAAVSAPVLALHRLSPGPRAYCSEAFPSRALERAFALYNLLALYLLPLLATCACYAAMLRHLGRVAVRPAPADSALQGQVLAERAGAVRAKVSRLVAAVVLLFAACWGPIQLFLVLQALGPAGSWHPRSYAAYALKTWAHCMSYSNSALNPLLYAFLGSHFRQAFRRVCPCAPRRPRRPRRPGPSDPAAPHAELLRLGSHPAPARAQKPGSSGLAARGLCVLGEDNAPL
# Procedure, shortened: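 Concentration-response testing used 15 concentrations in triplicate on human KISS1R-expressing HEK293 cells. Calcium-dependent fluorescence (Ex/Em 480/540) was followed kinetically for 3 min after compound transfer.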
# [5] = G protein-coupled receptor (GPCR) small molecule agonists, calcium flux assay: HEK293 wild type cell line counter screen (AID 1920065)
# Procedure, shortened: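 Fluorescence intensity signals activation. After overnight (18 h) culture and a 1 h calcium dye load at 37 C, compounds are added by pin tool and the plate read at 480/540 nm for 3 min in 1 s steps.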
# [6] = p53 small molecule agonists, cell-based qHTS assay with human liver microsomes (AID 1963577)
# Procedure, shortened: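 Compounds act here after metabolic activation: human liver microsomes and NADPH, both at 0.5 mg/mL final, were co-added to p53RE-bla cells. Incubation ran 16 h at 37 C, followed by LiveBLAzer detection.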
# [7] = p53 small molecule agonists, cell-based qHTS assay with rat liver microsomes (AID 1963578)
# Procedure, shortened: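 Read-out is beta-lactamase reporter fluorescence (LiveBLAzer, 2 h, room temperature, dark) in p53RE-bla cells treated 16 h at 37 C with compound, rat liver microsomes and NADPH, both 0.5 mg/mL final.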
# [8] = p53 small molecule agonists, cell-based qHTS assay with human liver microsomes: qHTS cell viability counter screen (AID 1963579); note: nearly all actives have a fitted effect of over 45% in size
# Procedure, shortened: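 Cells carrying the p53 response-element beta-lactamase reporter are treated for 16 h at 37 C with test compounds in the presence of human liver microsomes and NADPH (both 0.5 mg/mL final); ATP-based CellTiter-Glo luminescence then reports viability.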
# [9] = p53 small molecule agonists, cell-based qHTS assay with rat liver microsomes: qHTS cell viability counter screen (AID 1963580); note: nearly all actives have a fitted effect of over 45% in size
# Procedure, shortened: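 After the beta-lactamase ratio was read, CellTiter-Glo was added to the same wells and luminescence measured at 30 min; cells had been treated 16 h at 37 C with compounds, rat liver microsomes and NADPH (0.5 mg/mL final each).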
# [10] = p53 small molecule agonists, cell-based qHTS assay: qHTS cell viability counter screen (AID 1963581); note: nearly all actives have a fitted effect of over 45% in size
# Procedure, shortened: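 Luminescence from CellTiter-Glo, reflecting ATP content, serves as the cytotoxicity measure; it is taken after the 2 h reporter substrate step in HCT-116 p53RE-bla cells dosed for 16 h at 37 C.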
# [11] = p53 small molecule agonists, cell-based qHTS assay (AID 1963582; active = well fitted activation curve with a large enough effect in the signal ratio in the repeat runs, not every such curve was filed as active; the % refers to the signal ratio)
# Procedure, shortened: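 After plating, p53RE-bla cells sat 5 h in the incubator; compounds or DMSO vehicle were pinned in; a 16 h incubation at 37 C followed; FRET substrate was added and, 2 h later at RT, fluorescence was measured.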
# [12] = molecular target: Muscarinic acetylcholine receptor M1 (Homo sapiens) (UniProt P11229); experiment: Cholinergic receptor muscarinic 1 (CHRM1) small molecule antagonists, cell-based qHTS assay (AID 1963588); note: nearly all actives have a fitted effect of over 40% in size
# Muscarinic acetylcholine receptor M1 (Homo sapiens), sequence (P11229 whole entry, looked up): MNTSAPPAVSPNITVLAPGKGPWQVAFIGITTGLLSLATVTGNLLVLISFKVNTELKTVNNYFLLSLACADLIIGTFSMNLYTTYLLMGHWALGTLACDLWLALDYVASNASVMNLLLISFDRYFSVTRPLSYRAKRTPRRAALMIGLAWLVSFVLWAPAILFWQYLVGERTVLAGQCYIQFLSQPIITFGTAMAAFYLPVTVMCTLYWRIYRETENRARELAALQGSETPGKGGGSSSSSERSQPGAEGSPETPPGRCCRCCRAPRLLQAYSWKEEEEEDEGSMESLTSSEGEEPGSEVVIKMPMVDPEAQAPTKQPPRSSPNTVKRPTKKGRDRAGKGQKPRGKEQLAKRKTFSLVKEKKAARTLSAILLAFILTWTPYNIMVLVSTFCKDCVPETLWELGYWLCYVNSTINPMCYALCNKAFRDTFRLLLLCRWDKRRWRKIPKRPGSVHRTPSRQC
# Procedure, shortened: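 Compounds were tested at 15 concentrations in three independent runs. Dye-loaded CHRM1-CHO cells were exposed 5 min at room temperature before stimulation by acetylcholine added at 50nM. Intracellular calcium was read kinetically on FDSS for 3 min.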
# [13] = molecular target: Muscarinic acetylcholine receptor M1 (Homo sapiens) (UniProt P11229); experiment: Cholinergic receptor muscarinic 1 (CHRM1) small molecule agonists, cell-based qHTS assay (AID 1963589); note: nearly all actives have a fitted effect of over 35% in size
# Procedure, shortened: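 Fluorescent calcium dye reports M1 activation in stably transfected CHO cells. Compounds, 15 concentrations, added after 1 h dye loading at 37 C; kinetic reading at 1 sec intervals.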
# [14] = cAMP Responsive Elements (CRE) small molecule agonists, cell-based qHTS assay (AID 1963590)
# Procedure, shortened: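 Compound exposure lasted 3 h at 37 C/5% CO2 in CRE-bla HEK 293T cells grown in assay medium with 10% dialyzed FBS and 25 mM HEPES. Reporter signal came from LiveBLAzer B/G FRET substrate, 2 h, room temperature.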
# [15] = cAMP Responsive Elements (CRE) small molecule antagonists, cell-based qHTS assay (AID 1963591; active = well fitted inhibition curve with a large enough effect in the signal ratio in the repeat runs, not every such curve was filed as active; the % refers to the signal ratio)
# Procedure, shortened: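 Stimulation used NKH477 at a final 0.25 uM for 3 h in compound-treated CRE-bla HEK293T cells, seeded 18 h beforehand. Reporter activity was measured with LiveBLAzer B/G FRET substrate after 2 h at room temperature.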
# [16] = molecular target: D(2) dopamine receptor (Homo sapiens) (UniProt P14416); experiment: Dopamine D2 receptor (DRD2) small molecule agonists, cell-based qHTS assay (AID 1963594); note: nearly all actives have a fitted effect of over 35% in size
# D(2) dopamine receptor (Homo sapiens), sequence (P14416 whole entry, looked up): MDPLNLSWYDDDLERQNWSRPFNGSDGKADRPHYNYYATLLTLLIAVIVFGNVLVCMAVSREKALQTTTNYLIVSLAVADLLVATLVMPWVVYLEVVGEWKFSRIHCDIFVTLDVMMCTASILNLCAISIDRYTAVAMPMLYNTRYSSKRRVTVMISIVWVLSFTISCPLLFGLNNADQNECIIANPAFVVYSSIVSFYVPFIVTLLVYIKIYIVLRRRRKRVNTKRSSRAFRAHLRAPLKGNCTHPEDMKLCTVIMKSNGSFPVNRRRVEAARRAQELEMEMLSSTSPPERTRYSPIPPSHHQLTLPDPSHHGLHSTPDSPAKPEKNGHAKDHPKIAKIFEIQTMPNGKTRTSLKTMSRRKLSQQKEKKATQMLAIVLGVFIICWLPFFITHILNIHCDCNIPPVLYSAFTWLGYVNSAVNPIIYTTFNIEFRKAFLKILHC
# Procedure, shortened: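 HEK293 cells stably expressing human DRD2, pre-treated with PDE inhibitor Ro20-1724 (0.1 mM final) and compound 10 min at room temperature, then stimulated with NKH477 (200nM […]) for 30 min. cAMP read by HTRF (665/620 nm).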
# [17] = molecular target: D(2) dopamine receptor (Homo sapiens) (UniProt P14416); experiment: Dopamine D2 receptor (DRD2) small molecule antagonists, cell-based qHTS assay (AID 1963595; active = well fitted inhibition curve with a large enough effect in the signal ratio in the repeat runs, with a control signal flat; the % refers to the signal ratio)
# Procedure, shortened: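 DRD2-HEK293; 0.1 mM Ro20-1724; cpd 10 min RT; NKH477 200 nM + quinpirole 12 nM, 30 min RT; HTRF cAMP (cAMP-d2/anti-cAMP cryptate), 665/620 nm ratio after 1 h.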
# [18] = molecular target: 5-hydroxytryptamine receptor 2A (Homo sapiens) (UniProt P28223); experiment: 5-hydroxytryptamine receptor 2A (HTR2A) small molecule agonists, cell-based qHTS assay (AID 1963587); note: nearly all actives have a fitted effect of over 30% in size
# 5-hydroxytryptamine receptor 2A (Homo sapiens), sequence (P28223 whole entry, looked up): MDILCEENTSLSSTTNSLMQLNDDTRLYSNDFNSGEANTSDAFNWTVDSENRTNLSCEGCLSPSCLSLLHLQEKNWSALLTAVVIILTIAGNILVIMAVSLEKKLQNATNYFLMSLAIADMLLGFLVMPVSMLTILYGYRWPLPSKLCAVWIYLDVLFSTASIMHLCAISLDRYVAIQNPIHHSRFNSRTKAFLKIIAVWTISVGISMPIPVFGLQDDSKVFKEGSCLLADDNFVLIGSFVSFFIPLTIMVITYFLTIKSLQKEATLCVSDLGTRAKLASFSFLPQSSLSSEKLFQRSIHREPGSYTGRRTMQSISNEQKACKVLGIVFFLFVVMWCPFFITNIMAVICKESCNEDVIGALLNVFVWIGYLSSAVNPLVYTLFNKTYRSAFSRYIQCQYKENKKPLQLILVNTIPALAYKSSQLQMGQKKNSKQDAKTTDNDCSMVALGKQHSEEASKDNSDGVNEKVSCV
# Procedure, shortened: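 CHO cells stably expressing human HTR2A, plated 18 h, loaded with calcium dye 1 h at 37 C. Agonist mode: compounds added and intracellular calcium fluorescence recorded kinetically for 2 min at 1 sec intervals.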
# [19] = molecular target: Beta-2 adrenergic receptor (Homo sapiens) (UniProt P07550); experiment: Adrenergic beta2 receptor (ADRB2) small molecule antagonists, cell-based qHTS assay (AID 1963592); note: series mostly up to about 92 µM; nearly all actives have a fitted effect of over 50% in size
# Beta-2 adrenergic receptor (Homo sapiens), sequence (P07550 whole entry, looked up): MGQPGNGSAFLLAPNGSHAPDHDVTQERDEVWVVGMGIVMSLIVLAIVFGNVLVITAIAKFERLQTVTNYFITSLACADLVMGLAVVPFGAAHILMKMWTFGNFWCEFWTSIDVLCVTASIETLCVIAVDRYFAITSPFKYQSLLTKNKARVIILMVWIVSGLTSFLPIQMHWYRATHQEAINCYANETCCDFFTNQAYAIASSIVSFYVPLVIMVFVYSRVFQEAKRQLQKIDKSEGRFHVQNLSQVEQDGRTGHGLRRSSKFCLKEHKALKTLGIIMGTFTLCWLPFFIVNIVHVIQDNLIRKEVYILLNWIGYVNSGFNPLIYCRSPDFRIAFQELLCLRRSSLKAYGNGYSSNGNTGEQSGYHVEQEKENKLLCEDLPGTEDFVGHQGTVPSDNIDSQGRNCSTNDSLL
# Procedure, shortened: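 Assay format: CHO-ADRB2 cells, 18-20hr seeding at 37C/5% CO2, then compound plus 1nM isoproterenol agonist mix for 0.5hr RT. Homogeneous time-resolved fluorescence cAMP detection after 1hr, expressed as 665/615 nm ratio.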
# [20] = molecular target: Beta-2 adrenergic receptor (Homo sapiens) (UniProt P07550); experiment: Adrenergic beta2 receptor (ADRB2) small molecule agonists, cell-based qHTS assay (AID 1963593);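 note: CHO cells stably overexpressing human ADRB2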
# Procedure, shortened: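 CHO cells stably over-expressing ADRB2 were plated overnight at 37C, then dosed with compounds plus a stimulation mix containing 100uM IBMX and 25uM Ro-20-1724 for 0.5hr at room temperature. cAMP was measured by HTRF competition, 1hr.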
structure (smiles),measurement,setting,value
Cc1ccc(CCn2c3c(c4cc(Cl)ccc42)CN(C)CC3)cn1,Potency,[1],inactive
same,Potency,[2],inactive
same,Potency,[3],inactive
same,outcome,[4],inactive
same,outcome,[5],inactive
same,Potency,[6],inactive
same,Potency,[7],inactive
same,Potency,[8],inactive
same,Potency,[9],inactive
same,Potency,[10],inactive
same,Potency,[11],inactive
same,Potency,[12],inactive
same,Potency,[13],inactive
same,Potency,[14],inactive
same,Potency,[15],inactive
same,Potency,[16],inactive
same,Potency,[17],inactive
Cc1cc(NS(=O)(=O)c2ccc(N)cc2)nc(C)n1,Potency,[1],inactive
same,Potency,[2],inactive
same,Potency,[3],inactive
same,outcome,[4],inactive
same,outcome,[5],inactive
same,Potency,[6],inactive
same,Potency,[7],inactive
same,Potency,[8],inactive
same,Potency,[9],inactive
same,Potency,[10],inactive
same,Potency,[11],inactive
same,Potency,[18],inactive
same,Potency,[13],inactive
same,Potency,[14],inactive
same,Potency,[15],inactive
same,Potency,[19],inactive
same,Potency,[20],inactive
same,Potency,[16],inactive
same,Potency,[17],inactive
Cc1c(C)c2c(c(C)c1O)CC[C@@](C)(CCC[C@H](C)CCC[C@H](C)CCCC(C)C)O2,Potency,[1],inactive
same,Potency,[2],inactive
same,Potency,[3],inactive
same,outcome,[4],inactive
same,outcome,[5],inactive
same,Potency,[6],inactive
same,Potency,[7],inactive
same,Potency,[8],inactive
same,Potency,[9],inactive
same,Potency,[10],inactive
same,Potency,[11],inactive
same,Potency,[14],inactive
same,Potency,[15],inactive
same,Potency,[19],inactive
same,Potency,[20],inactive
same,Potency,[16],inactive
same,Potency,[17],inactive
CN(C)CC/C=C1/c2ccccc2COc2ccc(CC(=O)O)cc21,Potency,[1],inactive
same,Potency,[2],inactive
same,Potency,[3],inactive
same,outcome,[4],inactive
same,outcome,[5],inactive
same,Potency,[6],inactive
same,Potency,[7],inactive
same,Potency,[8],inactive
same,Potency,[9],inactive
same,Potency,[10],inactive
same,Potency,[11],inactive
same,Potency,[18],inactive
same,Potency,[13],inactive
same,Potency,[14],inactive
same,Potency,[15],inactive
same,Potency,[19],inactive
same,Potency,[16],inactive
same,Potency,[17],inactive
O=C1c2ccccc2C(=O)c2cc(O)ccc21,Potency,[1],inactive
same,Potency,[2],inactive
same,Potency,[3],inactive
same,outcome,[4],inactive
same,outcome,[5],inactive
same,Potency,[6],inactive
same,Potency,[7],inactive
same,Potency,[8],inactive
same,Potency,[9],inactive
same,Potency,[10],inactive
same,Potency,[11],inactive
same,Potency,[18],inactive
same,Potency,[13],inactive
same,Potency,[15],inactive
same,Potency,[19],inactive
same,Potency,[20],inactive
same,Potency,[16],inactive
same,Potency,[17],inactive
C[C@H](N)[C@H](O)c1cccc(O)c1,Potency,[1],inactive
same,Potency,[2],inactive
same,Potency,[3],inactive
same,outcome,[4],inactive
same,outcome,[5],inactive
same,Potency,[6],inactive
same,Potency,[7],inactive
same,Potency,[8],inactive
same,Potency,[9],inactive
same,Potency,[10],inactive
same,Potency,[11],inactive
same,Potency,[12],inactive
same,Potency,[13],inactive
same,Potency,[14],inactive
same,Potency,[15],inactive
same,Potency,[19],inactive
same,Potency,[16],inactive
same,Potency,[17],inactive
CCCCOc1cc(C(=O)NCCN(CC)CC)c2ccccc2n1,Potency,[1],inactive
same,Potency,[2],inactive
same,Potency,[3],inactive
same,outcome,[4],inactive
same,outcome,[5],inactive
same,Potency,[6],inactive
same,Potency,[7],inactive
same,Potency,[8],inactive
same,Potency,[9],inactive
same,Potency,[10],inactive
same,Potency,[11],inactive
same,Potency,[12],inactive
same,Potency,[13],inactive
same,Potency,[14],inactive
same,Potency,[15],inactive
same,Potency,[19],inactive
same,Potency,[20],inactive
same,Potency,[16],inactive
same,Potency,[17],inactive
CN(C)CCN(Cc1ccsc1)c1ccccn1,Potency,[1],inactive
same,Potency,[2],inactive
same,Potency,[3],inactive
same,outcome,[4],inactive
same,outcome,[5],inactive
same,Potency,[6],inactive
same,Potency,[7],inactive
same,Potency,[8],inactive
same,Potency,[9],inactive
same,Potency,[10],inactive
same,Potency,[11],inactive
same,Potency,[18],inactive
same,Potency,[13],inactive
same,Potency,[14],inactive
same,Potency,[15],inactive
same,Potency,[19],inactive
same,Potency,[20],inactive
same,Potency,[16],inactive
same,Potency,[17],inactive
O=C(OCCCCCCOC(=O)c1ccccc1)c1ccccc1,Potency,[1],inactive
same,Potency,[2],68.6 µM (active)
same,Potency,[3],inactive
same,outcome,[4],inactive
same,outcome,[5],inactive
same,Potency,[6],inactive
same,Potency,[7],inactive
same,Potency,[8],inactive
same,Potency,[9],inactive
same,Potency,[10],inactive
same,Potency,[11],inactive
same,Potency,[18],inactive
same,Potency,[13],inactive
same,Potency,[14],inactive
same,Potency,[15],inactive
same,Potency,[19],inactive
same,Potency,[16],inactive
same,Potency,[17],inactive
CCN(CCO)CCCC(C)Nc1ccnc2cc(Cl)ccc12 (stereo not given),"activity change, negative = cytotoxicity",[1],-14.6% [at 8.39 µM]
same,"activity, positive = activation",[2],-5.51% [at 8.39 µM]
same,activity change,[3],"-0.334% [at 5.22 µM, stronger effect = higher value]"
same,activation,[4],-0.232% [at 6.97 µM]
same,activation,[5],-1.14% [at 5.23 µM]
same,activation,[6],9.14% [at 5.99 µM]
same,activation,[7],0.449% [at 5.99 µM]
same,"activity change, negative = cytotoxicity",[8],-18.4% [at 5.99 µM]
same,"activity change, negative = cytotoxicity",[9],-0.0605% [at 5.99 µM]
same,"activity change, negative = cytotoxicity",[10],14.7% [at 5.99 µM]
same,activation,[11],0.694% [at 5.99 µM]
same,activation,[14],0.273% [at 8.39 µM]
same,"activity change, negative = inhibition",[15],-1.93% [at 8.39 µM]
same,"activity change, negative = inhibition",[19],1.52% [at 8.39 µM]
same,activation,[20],0.519% [at 8.39 µM]
same,activation,[16],4.56% [at 8.39 µM]
same,"activity change, negative = inhibition",[17],12.2% [at 8.38 µM]
